In PubChem BioAssay AID1345082 (National Center for Advancing Translational Sciences (NCATS), 2018):
Screen size: about 94,000 compounds; about 4,000 (4.3%) were called active. Another 29% or so got no clear call; they are omitted. The call rests on the fitted dose curve; in most records, active means well fitted inhibition curve with a large enough effect; inconclusive means small, poorly fitted or top-dose-only effect; inactive means no such curve, though single readings can be large or run the other way. What follows is part of a selection rich in actives, with near analogues and random picks from the rest. A call without a number means that no potency is given here.

Experiment: Cytotoxic Profiling in NIH 3T3 Cell Line of Diverse Libraries Using Quantitative High-Throughput Screening; further: nearly all actives have a fitted effect of over 55% in size
Conditions: NIH 3T3 viability, CellTiter-Glo ATP luminescence, 48-72 h; series mostly up to 96.7 µM
Procedure, shortened: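 Cells were seeded at 400 per well, treated with pin-transferred compound, and kept 48 or 72 hr at 37 °C before CellTiter-Glo addition and luminescence imaging of cellular ATP.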
Potency means the concentration at half of the fitted maximal effect.

SMILES	Potency
Fc1cccc(-c2ncc[nH]2)c1	inactive
Cn1ccnc1CN1CCCC(CCC(=O)Nc2ccccc2F)C1 (centres undefined)	inactive
O=C(c1cn[nH]c1)N1CC2(CN(Cc3cccc(Cl)c3)CC2COc2ccccc2)C1 (centres undefined)	79.4 µM (active)
CN1C[C@@H](NC(=O)c2ccc(C#N)cc2)C[C@H]1c1nc(-c2ccc(OC(F)(F)F)cc2)no1	39.8 µM (active)
COc1ccc(CN2C(=O)CO[C@H]3CN(Cc4cccnc4)C[C@H]32)cc1	inactive
Cc1ncc(C(=O)N2C[C@@H](C(=O)O)[C@H](c3ccc4c(c3)OCO4)C2)c(C)n1	inactive
COc1ccc(CNC(=O)c2c(C)sc3ccn(CC(C)C)c(=O)c23)cc1OC	inactive
COc1ccc2ccc(OCc3nc(C(=O)N4CCC(=O)NCC4C)co3)cc2c1 (centres undefined)	inactive
N[C@@H](Cc1cnc[nH]1)C(=O)N1CCC(c2cc(N3CCCC3)ncn2)CC1	inactive
O=C(c1ccnc(-c2nnc3ccc(N4CCOCC4)nn23)c1)N1CCCCC1	20 µM (active)
COC(=O)N1CCN(C(=O)c2cccc(-c3cccc(OC)c3)c2)CC1	inactive
COc1ccc(NC(=O)Cn2ccn3nc(-c4ccc(F)cc4)c(CO)c3c2=O)cc1OC	inactive
Cc1nc(CCNc2nccc(-c3cccnc3)n2)nc2c1CCCC2	inactive
CN(C)CCNC(=O)C(C)(C)Oc1nn(Cc2cccc(Cl)c2)c2ccccc12	10 µM (active)
O=C(Cc1cccc(Cl)c1)N1CCCN(c2ccc3nnc(C4CC4)n3n2)CC1	inactive
CCCc1nc(NCC(c2ccccn2)N2CCOCC2)c2cnn(C)c2n1 (centres undefined)	inactive
O=C(c1ccc(F)c(F)c1)N1CCN(C2CCN(CCc3ccccc3)C2=O)CC1 (centres undefined)	inactive
CN1CCNc2nc(CNc3cccc(F)c3)n(Cc3ccccc3)c2C1=O	inactive
CCN1CC2(CCN(Cc3c(OC)ccc(F)c3F)CC2)OC1=O	inactive
O=C(NCc1cccnc1)c1nc(-c2ccc(Cl)nc2)c2cnccn12	inactive
Cn1cnc(S(=O)(=O)N[C@H]2CCN(C(=O)c3ccco3)[C@H](C(=O)N[C@@H](Cc3cccs3)C(N)=O)C2)c1	inactive
O=c1c2c(n(Cc3ccccc3)n1-c1ccccc1)CN(Cc1ccn[nH]1)CC2	89.1 µM (active)
Cn1cc(CN2CCOC[C@H](Oc3ccc(S(C)(=O)=O)cc3)C2)c2ccccc21	28.2 µM (active)

SMILES	Potency
COc1ccc(CN2CCc3oc(C)c(C(=O)NCCN4CCCC4)c3C2)cc1	inactive
COc1ccc(-c2ccc3ncc(Nc4cc(F)cc(N5CCOCC5)c4)n3n2)cn1	inactive
CC(=O)NC(C)c1nnc2n1CCN([S+](=O)([O-])c1ccccc1)C2 (centres undefined)	inactive
CC#CCn1cc2c3c(cccc31)[C@H](CC(C)C)N[C@H](C(=O)NCc1ccccc1OC)C2	31.6 µM (active)
Cc1ccc2[nH]c(=O)c(CCC(=O)NCc3ccncc3)cc2c1	inactive
O=C(NCc1nc(-c2cccc(F)c2)c(-c2ccccn2)[nH]1)[C@@H]1CCCN1	inactive
CCCCOC(=O)c1ccc(NC(=O)c2c(OC)cc(=O)n3c2CCCC3)cc1	inactive
O=C(NCc1ccc(F)cc1F)c1nnn2c1COC(c1ccc(Br)cc1)C2 (centres undefined)	inactive
COc1ccccc1-c1cc(C(=O)N(C)C)nc2c1cnn2C	inactive
COc1ccc(C(=O)N2CCCN(C(=O)C3CC3)C(c3ccccc3)CC(=O)NCC2)cn1 (centres undefined)	inactive
CC(=O)NCCc1ncc(C)n1C1CCCCC1	inactive
Cc1oc(-c2cccc(Oc3ccccc3)c2)nc1CN1CCOC(CCN)C1 (centres undefined)	25.1 µM (active)
CCCN1CCN(c2ccc(C(=O)N(C)Cc3ccc4ccccc4n3)cn2)CC1	inactive
O=C(NCc1ccc2c(c1)OCO2)C1CN(C2CCCCC2)C(=O)N1 (centres undefined)	inactive
Cc1nc(CCNC(=O)C2CCCN(c3nc(-c4ccccc4)nc4c3CCC4)C2)n[nH]1 (centres undefined)	inactive
O=C(NC[C@H]1O[C@H](Cc2cc(-c3ccccc3)on2)CC[C@@H]1O)C1CCC1	inactive
O=C1NCc2ccccc2CC12CCN(CC1CCCCC1)C2 (centres undefined)	inactive
Fc1ccc(CN2CC[C@H](c3nnc(-c4ccccc4F)o3)C2)cc1	inactive
NCC(=O)N1Cc2ccccc2CC2(CCCCN2CC2CCOCC2)C1 (centres undefined)	inactive
CC(C)NC(=O)C1CCC(=O)N1C1CCN(C(=O)C2CCCCC2)CC1 (centres undefined)	inactive
CC(=O)N1CCN(C(=O)c2ccccc2N2CCOCC2)CC(O)C1 (centres undefined)	inactive
CN1CCCN(C(=O)c2ccoc2)c2ccccc21	inactive
COc1ccc(C2Cn3nnc(-c4noc(-c5sccc5C)n4)c3CO2)cc1 (centres undefined)	inactive

SMILES	Potency
O=C(NCC1CCOCC1)C1COc2ccccc2O1 (centres undefined)	inactive
O=C1CC(c2ccccc2)N(Cc2cn[nH]c2-c2ccc(F)cc2)CCCCCN1 (centres undefined)	39.8 µM (active)
O=C(NCc1ccc2c(c1)OCO2)C1CCCN(Cc2cccc(-c3cccs3)c2)C1 (centres undefined)	31.6 µM (active)
CN(C)C(=O)N1CCCC1C(=O)N1CCC(c2nc3ccncc3[nH]2)C1 (centres undefined)	inactive
CCCCOC(=O)N1CC(=O)N(Cc2ccco2)CC(O)C1 (centres undefined)	inactive
CCc1cccc(NC(=O)CN2C(=O)NC(c3ccc(Cl)cc3)C3=C2COC3=O)c1 (centres undefined)	25.1 µM (active)
COc1cccc(C(=O)Nc2ccc3c(c2)CN(Cc2ccc(OC)cc2OC)C(=O)CO3)c1	inactive
COc1ccc(-c2[nH]ncc2CN2CCCC(C(=O)NCc3ccccc3)CCNC(=O)CC2)cc1 (centres undefined)	inactive
COC[C@@H]1[C@@H](NC(=O)Cc2nn(C)c(=O)c3ccccc23)[C@@H]2CCO[C@H]12	inactive
CN(C(=O)c1ccccc1)C1CCc2ccccc21 (centres undefined)	inactive
COc1ccccc1C(=O)N1CCC2(C1)C(=NC1CCCCC1)NC(=O)N2c1cccnc1 (centres undefined)	inactive
Cc1cc(C(=O)N2CCCC(Cc3noc(-c4cccnc4)n3)C2)nn1C (centres undefined)	inactive
CC1(c2ccccc2)N(Cc2ccccc2F)C(=O)OC12CCN(Cc1c[nH]c3ccccc13)CC2 (centres undefined)	17.8 µM (active)
O=C1c2cc(N3CCOCC3)nc(-c3cccnc3)c2CN1C1COC1	8.91 µM (active)
CCc1cc(N2CCN(CC3(O)CCCNC3)CC2)ncn1 (centres undefined)	inactive
Cc1ccc(F)cc1S(=O)(=O)N1CCn2c(nn(CC3CC3)c2=O)C1	inactive
COc1ccc(-c2cccc(C(=O)NCc3cccc(Cl)c3)c2)nn1	35.5 µM (active)
O=C(CCc1conc1-c1ccccc1)NCc1ccco1	inactive
O=C1CCN(Cc2ccncc2)CCCC(C(=O)Nc2cccc(F)c2)CCN1 (centres undefined)	inactive
Cc1noc2c(N3CC[S+](=O)([O-])CC3)cc(-c3ccc(Cl)cc3)nc12	10 µM (active)
O=C(Cc1cccc(Cl)c1)N1CCC(c2nn(-c3ccc(Cl)cc3)c(=O)[nH]2)CC1	44.7 µM (active)
COCCN1C(=O)CS(=O)(=O)C12CCN(C(=O)c1ccc(OC)cc1)CC2	inactive
CCOc1ncccc1CNC(=O)c1cc(S(N)(=O)=O)ccc1F	inactive
